Source: PubChem BioAssay (NCATS)
Inconclusive results are not listed. Unmarked numbers belong to inactive results. The source made the active and inactive calls. Calls follow the shape of the dose curve; as a rule, active = well fitted inhibition curve with a large enough effect; inconclusive = small, poorly fitted or top-dose-only effect; inactive = flat fitted curve, though single readings scatter. Where a SMILES comes first, the peptide text is derived from it. The star is where a group is joined. AMC = Cc1cc(=O)oc2cc(N*)ccc12; Cbz = O=C(OCc1ccccc1)*

Assay: P-glycoprotein substrates identified in KB-8-5-11 adenocarcinoma cell line, qHTS therapeutic library screen (AID 1346987); also: nearly all actives have a fitted effect of over 65% in size
Conditions: KB-8-5-11 (P-gp overexpressing) viability, CellTiter-Glo, 72 h; series mostly up to 44.5 µM; activity change, negative = cytotoxicity: at the top concentration
Summary of the method: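 Luminescence from CellTiter-Glo, read 5 min after addition, quantified survival of KB-8-5-11 (P-gp-overexpressing) cells exposed to compounds for 72 h. AC50 was derived from concentration-response curves.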
% is scaled to controls: 0 for no effect and ±100 for the full control effect.

| SMILES | activity change, negative = cytotoxicity | outcome |
| --- | --- | --- |
| c1ccc2c(Nc3nnc(-c4ccncc4)s3)cccc2c1 | -12.4% | – |
| O=C(/C=C/c1ccc(O)c(O)c1)O[C@H]1[C@H](OC2CCCCC2O)O[C@H](CO)[C@@H](O)[C@@H]1O (some centres not stated) | – | inactive [at 17.3 µM] |
| O=C(O)Cc1cn([C@@H]2O[C@H](CO)[C@@H](O)[C@H](O)[C@H]2O[C@@H]2O[C@H](CO)[C@@H](O)[C@H](O)[C@H]2O)c2ccccc12 | – | inactive [at 17.3 µM] |
| CC(C)=CCc1cc(O[C@@H]2O[C@H](CO[C@@H]3OC[C@](O)(CO)[C@H]3O)[C@@H](O)[C@H](O)[C@H]2O)ccc1O | – | inactive [at 17.3 µM] |
| CC(C)c1ccc2c(c1)C(O)CC1C(C)(C(=O)O)CCCC21C (configuration not stated) | 5.92% | – |
| Cc1cc(=O)oc2cc(NC(=O)[C@H](CCC(=O)O)NC(=O)[C@H](CC(C)C)NC(=O)[C@H](CC(C)C)NC(=O)OCc3ccccc3)ccc12 (Cbz-Leu-Leu-Glu-{AMC}) | – | inactive |
| O=C(O)CCc1cccc(O)c1O[C@@H]1O[C@H](CO)[C@@H](O)[C@H](O)[C@H]1O | – | inactive |
| COc1cc(CO)cc(OC)c1O[C@@H]1O[C@H](CO)[C@@H](O)[C@H](O)[C@H]1O | – | inactive |
| CC(=O)c1c(C)cccc1O[C@@H]1O[C@H](CO)[C@@H](O)[C@H](O)[C@H]1O | – | inactive |
| C/C=C(\C)C(=O)OC[C@H]1O[C@@H](O[C@H]2[C@@H](O[C@H]3O[C@H](COC(=O)/C(C)=C/C)[C@@H](O)[C@H](O)[C@H]3O[C@@H]3O[C@H](COC(=O)/C(C)=C/C)[C@@H](O)[C@H](OC(=O)/C(C)=C/C)[C@H]3O)O[C@H](COC(=O)/C(C)=C/C)[C@@H](O)[C@@H]2O)[C@H](O)[C@@H](O)[C@@H]1O | 0.351% [at 9.29 µM] | – |
| COc1c(O)cc2c(c1O)C(=O)O[C@H](C)[C@H]2O | – | inactive |
| CC1CCC2(C(=O)O)CCC3(C)C(=CCC4C5(C)CCC(O)C(C)(C(=O)O)C5CCC43C)C2C1(C)O (configuration not stated) | – | inactive [at 17.3 µM] |
